Assay outcomes as filed in PubChem.
Shown are actives, neighbours in structure and some others; about 19% of the full set was active somewhere.
HT1080-NT tox = qHTS for induction of synthetic lethality in tumor cells producing 2HG: qHTS for the HT-1080-NT fibrosarcoma cell line. HT-1080-NT fibrosarcoma viability, CellTiter-Glo ATP luminescence, 48 h. Potency, µM (titrated, usually from 46.1 µM), without a hit: at the highest dose activity, negative = less viability, actives largely listed as cytotoxic. actives 1.6% (n = 360,000). AID 686970, 2013;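 also: NT is the 2HG producing partner of a matched IDH1 knockdown line; potency is read from the fitted curve at half-maximal effect; 0% = DMSO-treated cells and -100% = media-only wells without cells; nearly all actives have a fitted effect of over 55% in size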
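750 cells/well, RPMI + 5% FBS; 2 h settle, compound pin-transfer, 48 h at 37 degrees C. CellTiter-Glo 10 min RT, luminescence. Normalized to DMSO and media-only wells.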
IL1B secr inh = qHTS for Inhibitors of Inflammasome Signaling: IL-1-beta AlphaLISA Primary Screen; THP-1 LPS/ATP IL-1B secretion, AlphaLISA, 16 h; active compounds read low; activity change, % at 57.5 µM; actives 4.7% (n = 360,000); AID 743279, 2014; in the data active = activity change below about -50%; inconclusive = mostly about -30% to -49%
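Secreted IL-1B measured by AlphaLISA bead assay after 16 h compound exposure of THP-1 cells; compounds (final up to 57.5 uM) added 1 h before LPS (250 ng/mL) and ATP (1.25 mM) stimulation; lower signal means less secretion.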
DT40 TDP1 no CPT = qHTS for Inhibitors of human tyrosyl-DNA phosphodiesterase 1 (TDP1): qHTS in cells in absence of CPT; DT40 Tdp1-/- hTDP1 cells, no CPT, ATP luminescence, 48 h; Potency, µM (highest dose often 46.2 µM), without a hit: top-dose activity change, negative = growth inhibition, actives largely listed as inhibitors; actives 15% (n = 420,000); also: potency is read from the fitted curve at half-maximal effect; nearly all actives have a fitted effect of over 55% in size
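No-CPT arm: Tdp1-/-;hTDP1 DT40 cells (400/well) plus compounds, incubated ≥48 hr at 37 °C. Readout CellTiter-Glo luminescence.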
ELG1 DNA repair = qHTS screen for small molecules that inhibit ELG1-dependent DNA repair in human embryonic kidney (HEK293T) cells expressing luciferase-tagged ELG1. HEK293T ELG1-luciferase reporter, luminescence, 16 h; DNA damage induced by 5-fluorouridine. actives 2.3% (n = 330,000). Potency, µM (doses to about 46.1 µM), without a hit: at the top dose activity change, negative = inhibition, most hits filed as inhibitors; also: potency is read from the fitted curve at half-maximal effect; nearly all actives have a fitted effect of over 55% in size
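Quantitative HTS, concentration-response format. 2,000 cells/well co-treated with 5-fluorouridine and compound, 16 hr in 5% CO2 at 37 °C; ONE-Glo luminescence read after 30 min.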
HT1080 IDH1KD tx = qHTS for induction of synthetic lethality in tumor cells producing 2HG: qHTS for the HT-1080-IDH1KD cell line; HT-1080 IDH1 knockdown viability, ATP luminescence, 48 h; Potency, µM (series often up to 46.1 µM), inactives show at the top dose activity, negative = toxicity, hits mostly cytotoxic; actives 2% (n = 360,000); AID 686971, 2013;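 also: potency is read from the fitted curve at half-maximal effect; 0% = DMSO wells and -100% = cell-free medium wells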
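Using the IDH1-knockdown HT-1080 line run in the same batch and compound series as the NT line, viability after 48 h at 37 °C was determined by CellTiter-Glo luminescence and expressed as % activity.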
DT40 TDP1 CPT = qHTS for Inhibitors of human tyrosyl-DNA phosphodiesterase 1 (TDP1): qHTS in cells in presence of CPT | chicken DT40 Tdp1-/-;hTDP1 cells + 20 nM CPT, ATP luminescence, 48 h | Potency, µM (top dose mostly 46.2 µM), for the others: top-dose activity change, negative = growth inhibition, most hits filed as inhibitors | actives 12% (n = 420,000); also: potency is read from the fitted curve at half-maximal effect; nearly all actives have a fitted effect of over 55% in size
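Chicken DT40 Tdp1-/- cells complemented with human TDP1, 400 cells/well, exposed to compounds plus 20 nM camptothecin for at least 48 h at 37 C; viability read as ATP content by CellTiter-Glo luminescence.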
* = called active by the depositor; ? = inconclusive; · = not tested or not shown; [ ] = dose if it differs, or a comment. Unless noted, calls follow the shape of the dose curve; as a rule, active = well fitted curve in the direction sought with a large enough effect; inconclusive = small, poorly fitted or top-dose-only effect, or another doubt; inactive = no such curve, though single readings can be large; an effect the other way counts as inactive or inconclusive. Unless noted, % is scaled to controls: 0 for no effect and ±100 for the full control effect.

SMILES	HT1080-NT tox	IL1B secr inh	DT40 TDP1 no CPT	ELG1 DNA repair	HT1080 IDH1KD tx	DT40 TDP1 CPT
Cc1csc(N=Cc2ccc([N+](=O)[O-])o2)n1	-11%	-12	10µM*	·	-4%	15µM*
COc1ccc(Cl)cc1CC1(C)C(=O)Nc2c(Cl)cccc21 (stereo not drawn)	-28%	51	23µM*	·	?	?
CC(NC(=O)C1CCCN1C(=O)OC(C)(C)C)C(=O)OCc1ccccc1 (stereo not drawn)	3%	39	?	·	14%	23µM*
COc1cc2c(cc1OC)C(c1ccccc1)N(C(=O)CSCC(=O)O)CC2 (stereo not drawn)	5%	7	1%	11%	4%	-1%
CC(=O)c1ccc(NC(=O)CSc2nc(=O)n(Cc3ccncc3)c3c2CCC3)cc1	·	·	-3%	·	·	-5%
CN(C)c1ccc(CNC(=O)CCS(=O)(=O)c2ccc3c(c2)oc(=O)n3C)cc1	10%	4	9%	16%	0%	15%
CCc1nn2cc(C(=O)c3cc(Cl)ccc3O)cnc2c1-c1ccc(F)cc1	?	-77*	?	?	?	?
COc1ccc(N2CCN(S(=O)(=O)c3c(C)nc4sc(C)cn4c3=O)CC2)cc1	·	·	-13%	·	·	-9%
CCC(C)NC(=O)Cn1cnc2sc(C)c(S(=O)(=O)N3CCCCC3)c2c1=O (stereo not drawn)	15%	8	-10%	-3%	11%	-5%
O=C(COc1ccccc1)NCC(=O)Nc1cccc(S(=O)(=O)NC2=NCCC2)c1	-7%	117	-9%	13%	1%	1%
O=C(COc1ccccc1)NC(=S)N1CCc2ccccc21	-1%	15	16µM*	?	3%	?
CSc1ccc2c(c1)C(N1CCN(C)CC1)Cc1ccc(F)cc1S2 (stereo not drawn)	?	-56*	16µM*	·	?	?
CC(C)COc1ccc(C(=O)Nc2scc(-c3ccc(Cl)cc3Cl)c2C(N)=O)cc1	18%	-3	9.2µM*	-13%	8%	16µM*
NC(c1ccncc1)c1ccc(Cl)cc1 (stereo not drawn)	-2%	4	6%	·	-2%	?
Cc1ccc(-c2nc3ccc(Cl)cc3c(=O)n2O)cc1	-25%	86	16µM*	?	-27%	?
O=C(NNC(=O)c1ccc(O)c(Cl)c1)c1cccc(S(=O)(=O)N2CCOCC2)c1	-30%	-1	?	3%	-6%	-19%
CC(C)OC(=O)/C(=C\c1cccc2ccccc12)NC(=O)c1ccccc1	9%	-79*	?	?	-12%	?
CCCNC(=O)C1(CC2CC(c3ccccc3)=NO2)CCN(C(=O)OC(C)(C)C)CC1 (stereo not drawn)	0%	-13	?	·	5%	?
O=C(NC1CCCC1)c1ccc2c(=O)n(Cc3ccccc3)c(SCc3cccc(F)c3)nc2c1	·	·	?	·	·	-27%
O=c1cc(CN2CCN(Cc3ccc(F)cc3)C(CCO)C2)[nH]c2ccccc12 (stereo not drawn)	1%	18	0%	-6%	-1%	34%
CCCCn1c(NC(=O)c2ccccc2)c(C#N)c2nc3ccccc3nc21	8.9µM*	-23	18µM*	8.2µM*	?	26µM*
CCN(CC(=O)NCc1ccc(F)cc1)C(=O)/C=C/c1ccc(S(=O)(=O)N(CC)CC)cc1	16µM*	41	21µM*	?	4.6µM*	23µM*
O=C(Nc1ccc(Cl)cc1)C1C2CCC3C(CCC21)C3(Cl)Cl (stereo not drawn)	-11%	-23	?	3%	?	?
COC(=O)c1cc2sccc2n1Cc1ccc(F)cc1	·	·	-8%	·	·	-21%
N#Cc1ccccc1S(=O)(=O)N1CCC(C(=O)NCc2ccccc2CN2CCCC2)CC1	-11%	-13	-24%	2%	9%	-30%
SMILES	HT1080-NT tox	IL1B secr inh	DT40 TDP1 no CPT	ELG1 DNA repair	HT1080 IDH1KD tx	DT40 TDP1 CPT
CSc1nc2ccccc2cc1/C=C(\C#N)c1ccccc1	?	0	?	-12%	18µM*	?
O=C(O)CSc1nnc(-c2ccc(Cl)cc2Cl)n1Cc1ccccc1	20%	10	1%	16%	22%	0%
COc1ccc(C2Nc3ccccc3C(=O)N2Cc2ccco2)cc1OC (stereo not drawn)	·	·	22µM*	·	·	8.9µM*
CN(C)CCOCCOc1ccc(Cl)cc1C(C)(C)C	?	-56*	?	3%	?	?
Cn1c(=O)c2c(nc(CN3CCN(c4cccc(Cl)c4)CC3)n2CCc2ccccc2)n(C)c1=O	-28%	-26	10µM*	·	-25%	13µM*
CCOc1ccc(Nc2nnc(SCc3nc4ccccc4c(=O)[nH]3)s2)cc1	-7%	66	18µM*	18%	3%	18µM*
CC[C@]12c3[nH]c4ccc(Cl)cc4c3CCN1C(=O)[C@@H](CC(=O)NCCc1ccccn1)C[C@@H]2C(=O)N1CCN(C(=O)C2CC2)CC1	1%	10	?	3%	2%	?
Cc1ccc(C(=O)N2CCN(c3ccc(F)cc3)CC2)cc1S(=O)(=O)N1CCCCC1	?	0	16µM*	?	-18%	29µM*
O=C(NCc1nnc(SCC(=O)N2CCC(Cc3ccccc3)CC2)o1)c1ccccc1F	-15%	1	16µM*	-29%	-5%	?
Cc1ccc(C(=O)c2cn(Cc3cccc(C)c3)c3nc(C)ccc3c2=O)cc1	·	·	21µM*	·	·	?
O=C(Nc1cccc(C(F)(F)F)c1)c1csc([C@@H]2O[C@H](CO)[C@H](O)[C@H](O)[C@H]2O)n1	4%	0	-5%	·	?	-5%
COc1ccc(C(c2sc3nc(C)nn3c2O)N2CCc3ccccc3C2)cc1 (stereo not drawn)	-13%	5	-22%	7%	4%	-20%
CCOc1ccc(C2CC(=O)c3c([nH]c(C(=O)OC4CCC(C)CC4)c3C)C2)cc1 (stereo not drawn)	·	·	-9%	·	·	-10%
COc1ccc(NC(=O)NC2COc3ccccc3C2)cc1Cl (stereo not drawn)	·	·	-14%	·	·	-25%
CCCCNC(=O)[C@@H]1CC=C[C@@H]2CCN(Cc3ccccc3)C(=O)[C@@H]21	·	·	-62%	·	·	-64%
